DT40 TDP1 CPT: qHTS for Inhibitors of human tyrosyl-DNA phosphodiesterase 1 (TDP1): qHTS in cells in presence of CPT | chicken DT40 Tdp1-/-;hTDP1 cells + 20 nM CPT, ATP luminescence, 48 h | Potency, µM (series often up to 46.2 µM), without a hit: at the highest dose activity change, negative = growth inhibition, actives largely listed as inhibitors | hit rate 12% among 420,000 | AID 686979, 2013; note: potency is the fitted concentration of half-maximal effect; nearly all actives have a fitted effect of over 55% in size
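Chicken DT40 Tdp1-/- cells stably complemented with human TDP1 were seeded at 400 cells/well in medium containing 20 nM camptothecin, exposed to pin-transferred compounds, and grown at 37 °C for at least 48 hr. Viability was read as ATP luminescence.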
IL1B secr inh: qHTS for Inhibitors of Inflammasome Signaling: IL-1-beta AlphaLISA Primary Screen. THP-1 LPS/ATP IL-1B secretion, AlphaLISA, 16 h; active compounds read low. activity change, % at 57.5 µM. hit rate 4.7% among 360,000. AID 743279, 2014; in the data active = activity change below about -50%; inconclusive = mostly about -30% to -49%
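THP-1 cells pretreated 1 hr with compounds (up to 57.5 uM final), then stimulated with LPS (250 ng/mL final) plus ATP (1.25 mM final); secreted IL-1B measured by AlphaLISA after 16 hr, decreased signal indicating inhibition.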
TDP1 cell noCPT: qHTS for Inhibitors of human tyrosyl-DNA phosphodiesterase 1 (TDP1): qHTS in cells in absence of CPT; DT40 Tdp1-/- hTDP1 cells, no CPT, ATP luminescence, 48 h; Potency, µM (titrated, usually from 46.2 µM), for the others: at the highest dose activity change, negative = growth inhibition, actives largely listed as inhibitors; hit rate 15% among 420,000; AID 686978, 2013; note: potency is the fitted concentration of half-maximal effect; nearly all actives have a fitted effect of over 55% in size
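No-CPT arm: Tdp1-/-;hTDP1 DT40 cells (400/well) plus compounds, incubated ≥48 hr at 37 °C. Readout CellTiter-Glo luminescence.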
HT1080-NT tox: qHTS for induction of synthetic lethality in tumor cells producing 2HG: qHTS for the HT-1080-NT fibrosarcoma cell line; hit rate 1.6% among 360,000; Potency, µM (highest dose often 46.1 µM), inactives show at the highest dose activity, negative = less viability, actives largely listed as cytotoxic; AID 686970, 2013; HT-1080-NT fibrosarcoma viability, CellTiter-Glo ATP luminescence, 48 h;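 note: NT is the 2HG producing partner of a matched IDH1 knockdown line; potency is the fitted concentration of half-maximal effect; 0% = DMSO-treated cells and -100% = media-only wells without cells; nearly all actives have a fitted effect of over 55% in size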
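750 cells/well, RPMI + 5% FBS; 2 h settle, compound pin-transfer, 48 h at 37 degrees C. CellTiter-Glo 10 min RT, luminescence. Normalized to DMSO and media-only wells.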
HT1080 IDH1KD tx: qHTS for induction of synthetic lethality in tumor cells producing 2HG: qHTS for the HT-1080-IDH1KD cell line; HT-1080 IDH1 knockdown viability, ATP luminescence, 48 h; AID 686971, 2013; Potency, µM (top dose mostly 46.1 µM), inactives show top-dose activity, negative = toxicity, hits mostly cytotoxic; hit rate 2% among 360,000;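 note: potency is the fitted concentration of half-maximal effect; 0% = DMSO wells and -100% = cell-free medium wells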
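Knockdown cells (IDH1KD HT-1080) received compounds 2 h after plating at 750 cells/well and were kept 48 h at 37 °C in 5% FBS RPMI. A CellTiter-Glo luminescence read gave % activity for curve fitting.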
Numbers without * were called inactive; ? = inconclusive; / = no result given; [ ] = remark or other dose. Most compounds without a hit are left out; they make up all but 19% or so of the library. Unless noted, calls come from the whole dose curve; as a rule, active = well fitted curve in the direction sought with a large enough effect; inconclusive = small, poorly fitted or top-dose-only effect, or another doubt; inactive = no such curve, though single readings can be large; an effect the other way counts as inactive or inconclusive. Unless noted, % is set by controls: 0 for no effect and ±100 for the full control effect.

SMILES	DT40 TDP1 CPT	IL1B secr inh	TDP1 cell noCPT	HT1080-NT tox	HT1080 IDH1KD tx
O=C(O)/C=C/c1cccnc1	-4.9%	-9.9	16.5%	10.7%	8.5%
O=C(COc1ccccc1)NCCc1csc(-c2ccc(F)cc2)n1	14.6µM*	/	?	/	/
CCCn1nnnc1NCc1ccc(SC)cc1	-9.1%	-57.7*	-3.8%	-2.4%	4.8%
COc1ccc(CCNC(=O)c2ccc(CS(=O)Cc3ccc(C)cc3)o2)cc1OC (stereo not given)	?	3.7	-19.0%	13.2%	0.3%
CCn1cc(C(=O)NCCc2ccc(OC)c(OC)c2)c(=O)c2cc(S(=O)(=O)N3CCOCC3)ccc21	?	-17.6	18.4µM*	-9.1%	-6.0%
COC(=O)c1cc2c(C)c(C)c3ccccn3c-2c1C(=O)OC	25.9µM*	-12.7	?	12.4%	7.9%
CC1(NC(=O)c2ccccc2)CCN(CCCc2ccccc2)C1=O (stereo not given)	3.66µM*	5.7	4.61µM*	9.0%	12.0%
COc1ccc(N=C(NN)c2ccc3ccccc3n2)cc1	-27.3%	0.0	?	-7.9%	-4.6%
Cc1nn(-c2ccccc2)c(C)c1/C=N\N1CCN(c2ccc(Cl)cc2)CC1	18.4µM*	-16.0	10.3µM*	11.9%	14.0%
Cc1cccc(-n2ncc3c(Nc4ccc(Oc5ccc(Cl)cc5)cc4)ncnc32)c1	18.4µM*	/	14.6µM*	/	/
Cc1ccc(OCCn2cc(C(=O)C3CCCCC3)c3ccccc32)cc1	20.6µM*	/	18.4µM*	/	/
Cc1cc(C)n(CC(=O)NNC(=O)c2cccc(C(F)(F)F)c2)n1	-13.9%	2.0	15.1%	14.9%	18.1%
COc1ccc2c(c1)c(C(C)=O)c(C)n2-c1ccc(C(C)=O)cc1	-20.9%	1.3	?	19.7%	17.9%
Cc1ccc(SCC(=O)NCc2ccco2)cc1	-25.5%	6.2	-12.6%	7.3%	12.3%
Cc1ccc(N=Nc2ccc(O)cc2)c(Br)c1	3.5%	-85.8*	3.8%	-24.0%	?
CCc1nc2ccccc2nc1N1CCN(S(=O)(=O)c2ccccc2)CC1	?	-90.1*	16.4µM*	-5.7%	2.9%
N#CN=C1SCCS1	9.2µM*	46.4	14.6µM*	0.0%	0.6%
COc1ccc(C2C(C#N)=C(N)Oc3c2oc(CO)cc3=O)cc1 (stereo not given)	-13.1%	-5.5	31.2%	3.0%	-3.2%
COP(=O)(OC)c1nc(-c2ccccc2)oc1N1CCOCC1	22.5%	2.4	0.3%	24.3%	16.0%
CCn1c(=S)sc2c(=O)n(-c3ccccc3)c(SCC(=O)NCc3ccco3)nc21	17.8µM*	-12.8	?	1.4%	-23.5%
CCc1cccc(C)c1NC(=O)CO/N=C(\C)c1cc2ccccc2o1	18.4µM*	-2.1	23.1µM*	-12.0%	-20.4%
O=[N+]([O-])c1cc(S(=O)(=O)NCCN2CCOCC2)ccc1Cl	-4.9%	-83.7*	-9.8%	-22.2%	-17.8%
O=C(O)CNC(=O)c1ccc(S(=O)(=O)N2CCOCC2)cc1	-2.7%	6.2	-6.1%	14.2%	2.8%
COC(=O)c1sccc1NC(=O)CSc1nnnn1-c1ccccc1C	-28.3%	-2.2	-21.8%	3.9%	0.2%
Cc1ccc(C)c(CN2C(=O)CSc3ccc(C(=O)N4CCCC4)cc32)c1	?	-20.7	?	-2.7%	-4.7%
SMILES	DT40 TDP1 CPT	IL1B secr inh	TDP1 cell noCPT	HT1080-NT tox	HT1080 IDH1KD tx
Cc1cc(C)c(O)c(-c2cc(C(=O)NCCc3ccc(S(N)(=O)=O)cc3)[nH]n2)c1	-21.6%	-50.9*	9.2µM*	-19.4%	-23.8%
Cn1nc(-c2ccccc2F)c2cc(C(=O)NCc3ccc(Cl)cc3)sc21	?	/	16.4µM*	/	/
Cc1ccc(Cn2nnc3c(=O)[nH]c(C4CCN(S(=O)(=O)c5ccc(C)cc5)CC4)nc32)cc1	-5.7%	?	?	11.7%[9.24 µM]	?
CCC(NC(=O)NCCCn1ccnc1)(C(F)(F)F)C(F)(F)F	15.7%	0.8	-6.6%	-2.3%	4.5%
CCN1C=C(Cc2ccc(OC)cc2)C2=C(C1)C(c1ccc(OC)cc1)C(C#N)=C(N)O2 (stereo not given)	?	-59.9*	16.4µM*	-26.1%	?
CC(C)c1ccccc1NC(=O)COC(=O)c1cc(=O)[nH]c(=O)[nH]1	-5.0%	-6.4	-6.7%	16.2%	15.9%
COC(=O)c1ccccc1NS(=O)(=O)c1ccc(NC(C)=O)cc1	-2.6%	-84.3*	-16.0%	-21.7%	?
COc1ccccc1COC(=O)C(NC(=O)c1ccc(C)cc1)C(C)C (stereo not given)	-17.0%	14.4	?	4.0%	3.8%
CNc1nc(NCC2CCCCC2)c2sccc2n1	13µM*	-21.3	13µM*	23.1µM*	23.1µM*
COc1ccccc1CNCCSc1nnnn1C	2.6%	/	-13.7%	/	/
O=C(Nc1ccc2ccccc2c1)c1cccc([N+](=O)[O-])c1	-6.3%	-16.1	?	1.2%	-9.8%
CN(C(=O)c1ccccc1-c1ccccc1C(=O)O)c1ccccc1	9.2%	18.6	-2.8%	-0.9%	1.5%
CC(C)C(=O)N1CCC1(C)C(=O)NCc1ccc(F)cc1Cl (stereo not given)	?	-5.3	-10.5%	-3.3%	3.4%
CCOC(=O)c1cc(-c2ccccc2)n(CC(=O)Nc2ccccc2OCC)c1C	-81.1%	/	9.2µM*	/	/

Bioassay records deposited in PubChem by National Center for Advancing Translational Sciences (NCATS).
